DRD3 agonist: D3 dopamine receptor (human) agonism; P35462; D3R DiscoveRx beta-arrestin cells, luminescence, 90 min; max activation, %; 0.58% of 410,000 active; AID 652048; in the data active means max activation above about 30%; further: 0% is about no effect
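Agonist-mode cell screen: cells plated at 1500/well and incubated overnight at 37 °C, then exposed to library compounds for 90 min at 37 °C. Detection reagent was added for 30–60 min at room temperature, and luminescence was read.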
D1 PAM: potentiators of human D1 dopamine receptor. potentiation, % at 10 µM. 0.036% of 360,000 active. P21728. AID 504651. HEK293 TREx D1 cells, calcium flux, dopamine EC20 potentiation; in the data active means potentiation above about 30%; further: 0% is about no effect
Target sequence (P21728 whole entry, looked up): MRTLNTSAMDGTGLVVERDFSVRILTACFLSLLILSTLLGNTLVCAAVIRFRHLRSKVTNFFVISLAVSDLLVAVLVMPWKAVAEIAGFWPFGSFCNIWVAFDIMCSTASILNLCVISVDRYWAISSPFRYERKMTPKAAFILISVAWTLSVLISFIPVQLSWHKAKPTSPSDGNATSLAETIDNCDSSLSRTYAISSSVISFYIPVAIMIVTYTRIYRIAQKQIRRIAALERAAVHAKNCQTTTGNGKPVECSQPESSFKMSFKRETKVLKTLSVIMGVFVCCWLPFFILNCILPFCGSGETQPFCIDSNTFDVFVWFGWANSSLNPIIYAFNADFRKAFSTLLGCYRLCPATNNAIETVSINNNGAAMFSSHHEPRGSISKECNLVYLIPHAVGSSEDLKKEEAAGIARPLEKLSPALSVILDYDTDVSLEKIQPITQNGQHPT
D1 antagonist: antagonists of human D1 dopamine receptor | P21728 | HEK293 TREx D1 cells, calcium flux, dopamine EC80; hits give low values | activity change, negative = inhibition, % at 10 µM | 3.2% of 360,000 active; in the data active means activity change below about -30%; further: on the % scale 0 is the no-effect control and ±100 the full control effect
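HEK293 T-REx cells expressing inducible, force-coupled D1 receptor; no-wash Ca dye, 30–90 min RT. Cmpd → 180 s read at 1 Hz → EC80 DA → 180 s read.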
D1 agonist: activates the human D1 dopamine receptor; activation, % at 2 µM; HEK293 T-REx D1 cells, calcium flux, agonist mode; 1% of 360,000 active; P21728; in the data active means activation above about 30%; further: 0% is about no effect
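Inducible HEK293 T-REx D1 cells, force-coupled to calcium signalling, were plated at 4000 cells/well with tetracycline and held overnight at 30 C. After no-wash calcium dye loading, compound-evoked calcium rise over 180 s flagged agonists.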
DRD3 antagonist: antagonists of human D3 dopamine receptor; D3R cells, DiscoveRx beta-arrestin luminescence, antagonist mode; hits give low values; max response, negative = inhibition, %; 2.5% of 360,000 active; AID 652054; in the data active means max response below about -50%; inconclusive means no clear call, values can overlap the other calls; further: on the % scale 0 is the no-effect control and ±100 the full control effect
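Cells expressing the human receptor were seeded at 1500 cells/well, incubated overnight at 37 degrees C in 5% CO2, then exposed to library compounds with dopamine controls for 90 minutes at 37 degrees C before luminescent detection.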
* = called active by the depositor; ? = inconclusive; nt = no result given. Hits are enriched below; roughly 6% of the tested compounds scored in any of these assays.

SMILES	DRD3 agonist	D1 PAM	D1 antagonist	D1 agonist	DRD3 antagonist
Cc1nc(NCCc2ccc(F)cc2)c2nnn(Cc3ccccc3)c2n1	4.6	6.5	10.9	4.3	0.3
C=Cc1cc2c(s1)c1cnn(Cc3ccccc3F)c(=O)c1n2C	nt	5.0	13.2	1.6	nt
CC(=O)Nc1ccc(NC(=O)C2CCN(c3ccc(C(F)(F)F)cn3)CC2)cc1	2.6	2.8	8.4	6.7	10.9
CCC(=O)N1CCc2cc(Br)cc(S(=O)(=O)NCCc3ccccc3Cl)c21	-14.3	-0.5	-17.2	1.9	nt
Cc1ccc(NC(=O)Nc2ccc3c(c2)CCC3)cc1C	1.9	-11.9	1.2	0.8	0.8
CN1CCN(C(=O)c2ccc(-c3ccc(F)c(F)c3)c3ccoc23)CC1	-11.4	nt	nt	nt	-58.7*
Cc1nnc(NC(=O)c2ccco2)s1	-5.4	-3.3	-52.5*	0.3	-28.4
COc1cc2c(cc1OC)C(COc1ccccc1OC)N(C(=O)CC(C)C)CC2 (stereo not drawn)	1.1	7.7	-21.9	6.2	nt
C=C1C(=O)C23C(O)C1CCC2C12CCCC(C)(COC(C)=O)C1C(O)C3(O)OC2 (stereo not drawn)	-13.4	nt	nt	nt	-95.0*
CCN(CC)S(=O)(=O)c1ccc(C(=O)Nc2nnc(-c3ccco3)o2)cc1	-2.5	-3.9	2.0	5.2	6.6
Cc1ccc(S(=O)(=O)N2CCC(C(=O)NCCc3ccc(S(N)(=O)=O)cc3)CC2)cc1	37.3*	10.8	10.1	0.7	12.1
CC(=O)OCc1cc(-c2nn(C)c(=O)c3ccccc23)ccc1C	-1.6	-2.4	-17.5	3.2	-5.3
Oc1c(C(c2ccccc2)N2CCN(c3cccc(Cl)c3)CC2)sc2nc(-c3ccco3)nn12 (stereo not drawn)	-8.3	3.5	nt	-0.8	nt
Cc1nc(NC(=O)c2ccco2)sc1-c1csc(Nc2ccc(Cl)cc2)n1	51.7*	-3.0	5.7	-0.5	57.0
COc1ccccc1C(=O)Nc1ccnn1C1CCN(C/C=C/c2ccc(F)cc2)CC1	-13.1	-2.0	-32.3*	22.5	22.2
Cn1cc(/C=C/c2cc[n+](C)cc2)c2cc(F)ccc21	-31.7	-8.8	3.5	83.4*	-17.6
CCOC(=O)c1ccccc1NC(=O)CSc1ncc(CO)n1Cc1ccc(C)cc1	-4.2	0.2	-17.7	14.1	nt
CCOc1ccc(CN(CCc2ccc3c(c2)OCO3)Cc2cc(OC)cc(OC)c2)cc1	-3.1	-3.6	-0.1	6.6	nt
CCN(CC)c1ccc(NC(=O)C2CCCN(S(=O)(=O)c3ccc4c(c3)oc(=O)n4C)C2)c(C)c1 (stereo not drawn)	-4.4	-1.9	-23.6	0.9	nt
C/C(=N\Nc1ccc([N+](=O)[O-])cc1)c1ccco1	-6.3	-6.7	-3.2	33.3*	-20.9
c1ccc2c(c1)Sc1ccccc1N2CCN1CCCC1	-10.0	nt	nt	nt	nt
CCCSc1nc(-c2ccccc2)[nH]c1S(=O)(=O)c1ccc(C)cc1	3.9	-1.0	3.4	-1.8	nt
O=C1C(Cl)=C(NCCN2CCCCC2)C(=O)c2ccccc21	-22.2	-5.5	-5.6	0.6	-63.2*
CC(=O)N1CCc2cc(S(=O)(=O)NCCN3CCC(C)CC3)ccc21	2.1	-9.1	3.8	0.4	-57.7*
CCOc1ccc(C(c2c(O)cc(C)n(Cc3ccco3)c2=O)N2CCCCC2)cc1 (stereo not drawn)	3.5	-2.0	-6.3	3.8	nt
SMILES	DRD3 agonist	D1 PAM	D1 antagonist	D1 agonist	DRD3 antagonist
Cc1ccc(CNC(=O)Cn2cc3c(n2)-c2c(oc(C(=O)N4CCOCC4)c2C)CC3)cc1	6.7	-3.5	-1.3	-0.2	nt
CCN1CCCC(OC(=O)Nc2ccccc2)C1 (stereo not drawn)	-5.3	-6.0	-27.3	8.2	?
O=C(Nc1cc(Cl)ccc1Cl)c1ccc(-c2ccccc2)cc1	-4.2	-0.8	-34.0*	12.1	-15.4
Cc1ccc(NC(=O)COc2ccc(-c3nn(C)c(=O)c4ccccc34)cc2)c(C)c1	0.9	-1.7	-9.0	4.1	nt
Cc1cc(C)c(NC(=O)C2CCCN2C)c(C)c1 (stereo not drawn)	10.9	-10.1	-35.1*	2.0	-11.4
CC(=O)Nc1cc[n+](C(C)C(=O)c2ccc(Br)cc2)cc1 (stereo not drawn)	-16.1	-0.9	-9.5	1.6	-84.0*
C=Cc1c(C)c2cc3nc(cc4[nH]c(cc5nc(cc1[nH]2)C(C)=C5CCC(=O)OC)c(CCC(=O)O)c4C)[C@@]1(C)C3=CC=C(C(=O)OC)[C@H]1C(=O)OC	8.4	nt	nt	nt	nt
CCOc1ccc2[nH]c(=O)c(CN(Cc3cccs3)Cc3nnnn3C(C)(C)CC)cc2c1	31.4*	4.2	0.6	0.5	20.5

Screening results (PubChem)
